Results filed as inconclusive are left out. Calls of active or inactive are those of the source. The calls were made as follows: active = hit-call score of the fitted dose curve at least 0.9, where 1 is the maximum; inconclusive = response in the unintended direction; inactive = score below 0.9.
read-out: Broad substrate specificity ATP-binding cassette transporter ABCG2 (Homo sapiens) (UniProt Q9UNQ0); experiment: CLD_ABCG2_48hr: CellzDirect (CLD) Gene Expression Assay for ABC Transporter (ABCG2) at 48 hours (AID 2283704);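 as to AC50: potency for induction of ABCG2 mRNA above the DMSO baseline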
Method: CLD_48hr is a cell-based, multiplexed-readout assay that uses hepatocyte, a human liver primary cell, with measurements taken at 48 hours after chemical dosing in a 96-well plate.CLD_ABCG2_48hr is one of 16 assay component(s) measured or calculated from the CLD_48hr assay. It is designed to make measurements of mRNA induction, a form of inducible reporter, as detected with chemiluminescence signals by Quantitative Nuclease Protection Assay (qNPA) technology.Data from the assay component CLD_ABCG2_48hr was analyzed at the endpoint, CLD_ABCG2_48hr, in the positive analysis fitting direction relative to DMSO as the negative control and baseline of activity. Using a type of inducible reporter, gain-of-signal activity can be used to understand changes in the reporter gene as they relate to the gene ABCG2. Furthermore, this assay endpoint can be referred to as a primary readout. To generalize the intended target to other relatable targets, this assay endpoint is annotated to the transporter intended target family, where subfamily is ABC transporter.
Human hepatocyte cultures were treated daily for two consecutive days with fresh dosing solutions containing appropriate concentrations of the 320 ToxCast chemicals (chemical identities were blinded to CellzDirect and other ToxCast collaborators), vehicle control (0.2% DMSO), and positive control inducers as summarized in Table 1. Due to the large number of treatment groups and chemicals examined, the ToxCast chemicals were divided into two groups (spanning two independent cultures of hepatocytes from separate donor preparations (Hu778: ToxCast plates 1 and 2; Hu776: ToxCast plates 3 and 4). Each preparation of human hepatocyte cultures was treated with respective vehicle control, medium only control, set of six positive controls/reference chemicals for the five hepatic receptor pathways, and a subset of eight of the ToxCast chemicals (indoxacarb, pyrithiobac-sodium, norflurazon, cyhalofop-butyl, methomyl, thiram, acetochlor, and propiconazole). These replicate data, coupled with internal replicates designed within the blinded ToxCast chemical library, provided additional data to evaluate interindividual differences between hepatocyte preparations and their potential impact on chemical profiles.Cell morphology and integrity were evaluated using phase-contrast microscopy as an indicator of hepatocyte cell health (Tyson & Green, 1987). Cultures for each treatment group (i.e., media, vehicle [0.2% DMSO], positive control inducers [multiple concentrations], and the ToxCast chemicals [multiple concentrations]) were observed and cell morphology was assessed relative to vehicle control cultures at each harvest time point (0, 6, 24, or 48 h). […] Images were evaluated at the conclusion of the study to assess changes in cell integrity and account for the effects of chemical exposure on uncharacteristic changes in concentration-dependent gene expression profiles. The results from these determinations of apparent cytotoxicity were annotated (yes/no) alongside the corresponding qNPA data for reference.At the conclusion of each treatment period, hepatocyte cultures (96-well) were washed with 1 volume of HBSS, lysed by addition of 25 ul ArrayPlate lysis buffer (HTG, Tucson, AZ), and 70 ul/well of Denaturation Oil, denatured by incubation at 95C for 10 min, and frozen at approximately -70C until analysis by nuclease protection assay (qNPA) (Roberts et al., 2007). For qNPA analysis, cell lysates were thawed at 50C for approximately 30 min, qNPA probes were added, and samples were incubated at 95C for 10 min to begin the detection process by denaturing the target RNA, dissociating the duplexes and secondary structure hybridization. At the conclusion of the hybridization period, S1 nuclease reagent was added to each sample to digest all nonprotected nucleotides at 50C for 60-90 min. […]

Sequence of Broad substrate specificity ATP-binding cassette transporter ABCG2 (Homo sapiens) (Q9UNQ0 whole entry, looked up): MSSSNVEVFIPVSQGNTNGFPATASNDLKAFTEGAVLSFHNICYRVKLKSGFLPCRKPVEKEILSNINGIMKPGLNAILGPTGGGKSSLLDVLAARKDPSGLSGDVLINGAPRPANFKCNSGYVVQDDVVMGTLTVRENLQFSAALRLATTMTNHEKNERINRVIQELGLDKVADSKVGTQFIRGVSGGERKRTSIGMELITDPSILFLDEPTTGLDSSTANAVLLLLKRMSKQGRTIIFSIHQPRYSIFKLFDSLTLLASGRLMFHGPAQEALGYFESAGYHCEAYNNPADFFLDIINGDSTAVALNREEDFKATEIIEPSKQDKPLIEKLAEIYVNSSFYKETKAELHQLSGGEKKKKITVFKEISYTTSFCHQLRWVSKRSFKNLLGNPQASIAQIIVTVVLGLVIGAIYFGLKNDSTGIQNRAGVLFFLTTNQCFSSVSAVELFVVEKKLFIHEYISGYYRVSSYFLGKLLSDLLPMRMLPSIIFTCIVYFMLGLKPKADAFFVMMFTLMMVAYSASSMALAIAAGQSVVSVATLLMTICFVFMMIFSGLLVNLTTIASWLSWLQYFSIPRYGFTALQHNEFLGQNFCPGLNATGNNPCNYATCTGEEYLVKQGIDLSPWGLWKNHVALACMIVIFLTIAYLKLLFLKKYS

Q: With `CC1COC(Cn2cncn2)(c2ccc(Oc3ccc(Cl)cc3)cc2Cl)O1` (stereo not given) as the compound, how does the outcome read?
A: inactive

Q: Which AC50 does the source give for `COC(=O)N(OC)c1ccccc1COc1ccn(-c2ccc(Cl)cc2)n1` here?
A: 20 µM (active)

Q: For `CC(C)C1(C)N=C(c2nc3ccccc3cc2C(=O)O)NC1=O` (stereo not given), which outcome is on record?
A: inactive

Q: How did the outcome turn out when `COc1nc(C)nc(NC(=O)NS(=O)(=O)c2ccccc2Cl)n1` was run?
A: inactive

Q: `Fc1ccc(Oc2ccnc3cc(Cl)cc(Cl)c23)cc1` was tested. Which outcome did it give?
A: inactive

Q: Which outcome does the source give for `CCCC1COC(Cn2cncn2)(c2ccc(Cl)cc2Cl)O1` (stereo not given) here?
A: inactive

Q: `CO/C=C(/C(=O)OC)c1ccccc1Oc1cc(Oc2ccccc2C#N)ncn1` was tested. Which outcome did it give?
A: inactive

Q: How did the outcome turn out when `CS/C(C)=N/OC(=O)N(C)SN(C)C(=O)O/N=C(\C)SC` was run?
A: inactive

Q: `C=CCC1=C(C)C(OC(=O)C2C(C=C(C)C)C2(C)C)CC1=O` (stereo not given) was tested. Which outcome did it give?
A: inactive

Q: Which outcome does the source give for `COP(N)(=O)SC` (stereo not given) here?
A: inactive

Q: With `COc1nc(C)nc(NC(=O)NS(=O)(=O)c2ccccc2CCC(F)(F)F)n1` as the compound, how does the outcome read?
A: inactive

Q: `CC(C)Oc1cc(-n2nc(C(C)(C)C)oc2=O)c(Cl)cc1Cl` was tested. Which outcome did it give?
A: inactive

Q: For `CCc1nn(C)c(C(=O)NCc2ccc(C(C)(C)C)cc2)c1Cl`, which AC50 is on record?
A: 26.2 µM (active)

Q: For `Cc1cc(Cl)ccc1OCC(=O)O`, which outcome is on record?
A: inactive

Q: For `N#CC(CCc1ccc(Cl)cc1)(Cn1cncn1)c1ccccc1` (stereo not given), which outcome is on record?
A: inactive

Q: `CCCN(CCC)c1c([N+](=O)[O-])cc(S(N)(=O)=O)cc1[N+](=O)[O-]` was tested. Which outcome did it give?
A: inactive

Q: How did the AC50 turn out when `OC(c1ccc(Cl)cc1)(c1cncnc1)c1ccccc1Cl` (stereo not given) was run?
A: 33.4 µM (active)

Q: Which outcome does the source give for `C#CCOS(=O)OC1CCCCC1Oc1ccc(C(C)(C)C)cc1` (stereo not given) here?
A: inactive

Q: `CCCCNC(=O)OCC#CI` was tested. Which outcome did it give?
A: inactive

Q: How did the outcome turn out when `CCNc1nc(Cl)nc(NCC)n1` was run?
A: inactive

Q: Which outcome does the source give for `CN(C)C(=S)SSC(=S)N(C)C` here?
A: inactive

Q: For `CCCCC(CC)COC(=O)c1ccccc1C(=O)OCC(CC)CCCC` (stereo not given), which outcome is on record?
A: inactive

Q: For `N#Cc1nn(-c2c(Cl)cc(C(F)(F)F)cc2Cl)c(N)c1S(=O)C(F)(F)F` (stereo not given), which AC50 is on record?
A: 31.6 µM (active)

Q: With `CC(C)(C)c1ccc(CSc2cnn(C(C)(C)C)c(=O)c2Cl)cc1` as the compound, how does the outcome read?
A: inactive

Q: With `N#Cc1cc(Br)c(O)c(Br)c1` as the compound, how does the outcome read?
A: inactive

Q: How did the outcome turn out when `COC(=O)C(C)Oc1ccc(Oc2ccc(Cl)cc2Cl)cc1` (stereo not given) was run?
A: inactive

Q: How did the outcome turn out when `C=CC1(C)OC(=O)N(c2cc(Cl)cc(Cl)c2)C1=O` (stereo not given) was run?
A: inactive

Q: Which outcome does the source give for `O=C(O)COc1nc(Cl)c(Cl)cc1Cl` here?
A: inactive

Q: `C=CCC1=C(C)[C@@H](OC(=O)[C@@H]2[C@@H](C=C(C)C)C2(C)C)CC1=O` was tested. Which outcome did it give?
A: inactive

Q: Which outcome does the source give for `Oc1ccccc1-c1ccccc1` here?
A: inactive

Q: Which outcome does the source give for `CCCCOC(=O)c1ccccc1C(=O)OCCCC` here?
A: inactive

Q: With `O=C(Nc1ccccc1)Nc1ccnc(Cl)c1` as the compound, how does the outcome read?
A: inactive

Q: How did the outcome turn out when `CNC(=S)S` was run?
A: inactive

Q: `CCOc1cc(Oc2ccc(C(F)(F)F)cc2Cl)ccc1[N+](=O)[O-]` was tested. Which outcome did it give?
A: inactive

Q: `Cc1c(F)c(F)c(COC(=O)C2C(/C=C(\Cl)C(F)(F)F)C2(C)C)c(F)c1F` (stereo not given) was tested. Which outcome did it give?
A: inactive

Q: Which outcome does the source give for `COP(=S)(OC)Oc1nc(Cl)c(Cl)cc1Cl` here?
A: inactive

Q: For `COC(=O)c1ccccc1C(=O)OC`, which outcome is on record?
A: inactive

Q: For `CCOC(=O)CC(SP(=S)(OC)OC)C(=O)OCC` (stereo not given), which outcome is on record?
A: inactive

Q: With `O=C(O)c1nc(Cl)ccc1Cl` as the compound, how does the outcome read?
A: inactive

Q: For `COC(=O)C=C(C)OP(=O)(OC)OC`, which outcome is on record?
A: inactive
